From PubChem BioAssay (NCATS)
Results filed as inconclusive are left out. Entries that show only a call come without a potency. The source made the active and inactive calls. Unless noted, calls come from the whole dose curve; as a rule, active = well fitted curve in the direction sought with a large enough effect; inconclusive = small, poorly fitted or top-dose-only effect, or another doubt; inactive = no such curve, though single readings can be large; an effect the other way counts as inactive or inconclusive.

How the values were obtained:
[1] = Primary fluorescence-based thiol-reactive (MSTI) qHTS assay for identification of artifact compounds. (AID 1845221);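 note: thiol-reactive compounds lower the probe fluorescence signal; nearly all actives have a fitted effect of over 65% in size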
Procedure, shortened: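 MSTI probe at 4 uM final in 2% DMSO/PBS pH 7.4; compounds, 1 h at room temperature in dark. Fluorescence Ex/Em 525/598 nm, normalised to Acetyl-MSTI and MSTI, fitted to 4-parameter Hill.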

[2] = Primary redox qHTS assay for identification of artifact compounds. (AID 1845223)
Procedure, shortened: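 Amplex Red (25 uM) and HRP (250 mU/mL) in HBSS, with compounds for 15 min, then 250 uM DTT for 30 min, room temperature, dark. Fluorescence 525/598 nm read; normalized to DMSO and 10 uM DA3003; Hill fit.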

PA-1 = assay: Primary qHTS to identify gynecologic anti-cancer compounds using libraries of approved drugs and bioactive compounds (AID 1345084); conditions: Gynecologic cancer cell panel viability, ATPlite luminescence, 48 h; series mostly up to 57.5 µM; note: nearly all actives have a fitted effect of over 55% in size; note: potency is the fitted concentration of half-maximal effect
Procedure, shortened: (§1)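 Cells, 1,000 per well, plated 16 h, then exposed 48 h at 37 C to compounds. Viability by ATPlite luminescence after 15 min at room temperature.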

SKOV3 = assay: as above; conditions: Gynecologic cancer cell panel viability, ATPlite luminescence, 48 h; series mostly up to 57.5 µM
Procedure, shortened: as §1

CAOV3 = assay: as above; conditions: Gynecologic cancer cell panel viability, ATPlite luminescence, 48 h; series mostly up to 57.5 µM
Procedure, shortened: as §1

[3] = Drug repurposing screens with cells derived from glioblastoma tumor samples (AID 1345199); conditions: GBM patient neurospheres viability, ATP luminescence, 48 h; note: nearly all actives have a fitted effect of over 40% in size; note: potency is the fitted concentration of half-maximal effect
Procedure, shortened: (§2)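 Four patient lines of CD133+ GBM neurospheres were screened at several concentrations; hits were retested in those lines plus three slower-growing GBM lines, using 48-hour treatment and ATP-based viability.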

[4] = molecular target: Cytochrome P450 2C9 (Homo sapiens) (UniProt P11712); assay: Cytochrome P450 family 2 subfamily C member 9 (CYP2C9) small molecule antagonists: luciferase biochemical (cell-free) qHTS assay (AID 1645842; active = well fitted curve in the direction sought with a large enough effect in the repeat runs; an effect the other way counts as inactive or inconclusive; note: potency is the fitted concentration of half-maximal effect; nearly all actives have a fitted effect of over 55% in size)
Procedure, shortened: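 Luminescence, after 20 min with luciferin detection reagent, reflected CYP2C9 turnover during a 1 h NADPH-driven reaction at 37C. Enzyme-substrate mix contained 0.4% bovine serum albumin and was preincubated with compound 10 min at room temperature.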

[5] = molecular target: Cytochrome P450 2D6 (Homo sapiens) (UniProt P10635); assay: Cytochrome P450 family 2 subfamily D member 6 (CYP2D6) small molecule antagonists: luciferase biochemical (cell-free) qHTS assay (AID 1645840; active = well fitted curve in the direction sought with a large enough effect in the repeat runs; an effect the other way counts as inactive or inconclusive; note: nearly all actives have a fitted effect of over 55% in size; note: potency is the fitted concentration of half-maximal effect)
Procedure, shortened: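 P450-Glo luminescent screen: recombinant CYP2D6 enzyme–proluciferin substrate mix preincubated with compound 10 min at room temperature, then NADPH regeneration added for 1 h at room temperature. Detection reagent added for 20 min; luciferin light read as relative luminescence units.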

[6] = molecular target: Catechol O-methyltransferase (Homo sapiens) (UniProt P21964); assay: Confirmatory Screen for Target Class Profiling of Small Molecule Inhibitors of Methyltransferases (AID 1745852; calls by dose curve); conditions: MTase-Glo luminescence, SAH detection, recombinant enzyme; measured here: COMT max response; stronger effect = lower value
[7] = molecular target: Guanidinoacetate N-methyltransferase (Homo sapiens) (UniProt Q14353); assay: as above; conditions: activity change, negative = inhibition: at 57.3 µM (top of the series) unless noted
[8] = molecular target: Nicotinamide N-methyltransferase (Homo sapiens) (UniProt P40261); assay: as above; conditions: MTase-Glo luminescence, SAH detection, recombinant enzyme; measured here: NNMT max response; stronger effect = lower value
[9] = molecular target: Phenylethanolamine N-methyltransferase (Homo sapiens) (UniProt P11086); assay: as above; conditions: MTase-Glo luminescence, SAH detection, recombinant enzyme; measured here: PNMT max response; stronger effect = lower value
[10] = qHTS Assay for Identifying Gametocytocidal Compounds (AID 743244); note: potency is the fitted concentration of half-maximal effect; conditions: P. falciparum 3D7 stage III-V gametocytes, alamarBlue, 72 h; max response: stronger effect = lower value
Procedure, shortened: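 Stage III-V P. falciparum 3D7 gametocytes, 20,000 per well, were exposed to compounds for 72 h at 37C, 5% CO2. AlamarBlue was then added for 24 h and viability was read as fluorescence at Ex 525/Em 598 nm.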

astro = assay: Drug repurposing screens with cells derived from glioblastoma tumor samples (AID 1345199); conditions: viability, ATP luminescence, 48 h; series mostly up to 45.9 µM; note: nearly all actives have a fitted effect of over 40% in size; note: potency is the fitted concentration of half-maximal effect
Procedure, shortened: as §2

Chain of Cytochrome P450 2C9 (Homo sapiens) (P11712 whole entry, looked up): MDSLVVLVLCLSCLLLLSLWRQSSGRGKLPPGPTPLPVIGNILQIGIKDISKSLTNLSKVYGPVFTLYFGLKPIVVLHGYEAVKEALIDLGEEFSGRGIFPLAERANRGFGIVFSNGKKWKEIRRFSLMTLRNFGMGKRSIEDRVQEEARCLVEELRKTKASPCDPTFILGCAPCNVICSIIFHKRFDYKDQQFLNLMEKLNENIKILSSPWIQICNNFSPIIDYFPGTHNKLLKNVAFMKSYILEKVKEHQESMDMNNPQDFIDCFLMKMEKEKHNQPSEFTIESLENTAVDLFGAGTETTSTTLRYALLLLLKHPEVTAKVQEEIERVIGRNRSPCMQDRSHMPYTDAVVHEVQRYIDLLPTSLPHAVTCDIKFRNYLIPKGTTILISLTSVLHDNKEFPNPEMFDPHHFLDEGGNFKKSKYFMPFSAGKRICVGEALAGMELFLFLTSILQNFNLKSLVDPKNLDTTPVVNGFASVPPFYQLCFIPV
Chain of Cytochrome P450 2D6 (Homo sapiens) (P10635 whole entry, looked up): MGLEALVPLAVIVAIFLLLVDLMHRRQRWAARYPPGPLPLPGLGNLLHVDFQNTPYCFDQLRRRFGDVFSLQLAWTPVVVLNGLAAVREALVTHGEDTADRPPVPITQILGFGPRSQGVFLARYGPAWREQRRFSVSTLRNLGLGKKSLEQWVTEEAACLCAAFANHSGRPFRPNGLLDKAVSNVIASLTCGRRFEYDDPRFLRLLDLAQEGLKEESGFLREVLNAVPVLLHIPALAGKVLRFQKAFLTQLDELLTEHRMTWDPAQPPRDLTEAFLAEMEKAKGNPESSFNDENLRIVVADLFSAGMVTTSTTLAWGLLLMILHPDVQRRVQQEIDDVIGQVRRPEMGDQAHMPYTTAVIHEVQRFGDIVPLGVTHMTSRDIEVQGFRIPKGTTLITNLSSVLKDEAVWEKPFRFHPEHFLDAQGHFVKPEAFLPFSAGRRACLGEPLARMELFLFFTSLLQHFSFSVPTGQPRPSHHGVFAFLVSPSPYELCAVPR
Chain of Phenylethanolamine N-methyltransferase (Homo sapiens) (P11086 whole entry, looked up): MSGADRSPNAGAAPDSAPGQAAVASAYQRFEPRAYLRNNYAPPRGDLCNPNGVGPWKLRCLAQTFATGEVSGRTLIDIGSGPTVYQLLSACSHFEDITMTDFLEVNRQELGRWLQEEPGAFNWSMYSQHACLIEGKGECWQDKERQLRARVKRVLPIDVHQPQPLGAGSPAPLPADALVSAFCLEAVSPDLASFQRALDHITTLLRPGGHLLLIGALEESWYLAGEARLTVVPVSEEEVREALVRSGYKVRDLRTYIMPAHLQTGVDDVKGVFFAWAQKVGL
Chain of Nicotinamide N-methyltransferase (Homo sapiens) (P40261 whole entry, looked up): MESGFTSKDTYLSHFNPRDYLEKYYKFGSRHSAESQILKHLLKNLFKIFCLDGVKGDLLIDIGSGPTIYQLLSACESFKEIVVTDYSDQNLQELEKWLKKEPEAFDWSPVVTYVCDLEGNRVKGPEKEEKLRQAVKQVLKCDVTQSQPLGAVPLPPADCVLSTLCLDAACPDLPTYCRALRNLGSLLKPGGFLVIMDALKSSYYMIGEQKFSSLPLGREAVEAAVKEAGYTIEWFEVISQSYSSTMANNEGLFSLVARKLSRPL
Chain of Catechol O-methyltransferase (Homo sapiens) (P21964 whole entry, looked up): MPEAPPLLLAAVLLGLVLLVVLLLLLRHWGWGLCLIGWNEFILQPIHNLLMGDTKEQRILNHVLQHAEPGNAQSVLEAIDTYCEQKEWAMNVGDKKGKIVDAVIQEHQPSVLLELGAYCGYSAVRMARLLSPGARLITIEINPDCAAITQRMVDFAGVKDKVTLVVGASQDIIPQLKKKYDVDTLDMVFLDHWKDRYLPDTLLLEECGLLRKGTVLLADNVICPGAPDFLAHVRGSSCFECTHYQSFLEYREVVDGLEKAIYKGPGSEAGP

COc1ccc(-c2c(C)c(C(=O)NN3CCCCC3)nn2-c2ccc(Cl)cc2Cl)cc1
Potency [1]: inactive | Potency [2]: inactive | Potency (PA-1): inactive | Potency (SKOV3): inactive

CC[C@H](C)[C@H]1O[C@]2(CC[C@@H]1C)C[C@@H]1C[C@@H](C/C=C(\C)[C@@H](O[C@H]3C[C@H](OC)[C@@H](O[C@H]4C[C@H](OC)[C@@H](O)[C@H](C)O4)[C@H](C)O3)[C@@H](C)/C=C/C=C3\CO[C@@H]4[C@H](O)C(C)=C[C@@H](C(=O)O1)[C@]34O)O2
Potency [2]: inactive | Potency (CAOV3): inactive | Potency (PA-1): inactive | Potency (SKOV3): inactive | activity, negative = cell killing ([3]; at 46.1 µM (top of the series), tumour line C): -34.4% (inactive) | Potency ([3]; tumour line A): 1.12 µM (active) | Potency ([3]; tumour line B): 3.98 µM (active) | Potency ([3]; tumour line D): 2.82 µM (active)

CN([C@H]1c2cc(OCCCC(F)(F)F)ccc2OC(C)(C)[C@@H]1O)S(C)(=O)=O
Potency [1]: inactive | Potency (CAOV3): inactive | Potency (PA-1): inactive

COc1cc(-c2cc(-c3cccc(O)c3)cnc2N)cc(OC)c1OC
Potency [4]: 0.849 µM (active) | Potency [1]: inactive | Potency [2]: inactive | Potency (CAOV3): inactive | Potency (PA-1): inactive

CCCCc1nc(C)c(CC(=S)N(C)C)c(=O)n1Cc1ccc(-c2ccccc2-c2nn[nH]n2)cc1
Potency [5]: inactive | Potency [4]: 9.52 µM (active) | Potency [2]: inactive | Potency (CAOV3): inactive | Potency (PA-1): inactive

COc1ccc(-c2nc(-c3cc(C(F)(F)F)cc(C(F)(F)F)c3)n(Cc3ccc(C(N)=O)cc3)c2-c2ccc(OC)cc2)cc1
Potency [4]: 5.35 µM (active) | activity [6]: 0.0984% | activity change, negative = inhibition [7]: -0.694% | activity [8]: -7.68% | activity [9]: -1.33% | Potency [1]: inactive | Potency (CAOV3): inactive | Potency (PA-1): inactive | Potency (SKOV3): inactive

Cc1cc(C)c(NC(=O)N(Cc2ccc3c(c2)Cc2ccccc2-3)C2CCCCCC2)c(C)c1
Potency [5]: inactive | Potency [4]: 6.01 µM (active) | activity [6]: -9.37% | activity change, negative = inhibition [7]: -11.3% | activity [8]: -15.8% | activity [9]: -14.1% | Potency [1]: inactive | Potency [2]: inactive | Potency (PA-1): inactive | Potency (SKOV3): inactive

C=C1C(=O)O[C@@H]2C[C@@H](C)[C@]34C[C@]5(C(=O)O[C@H]6CC(C)=C([C@H](C)CCCO)[C@H](OC(=O)C(C)CC)[C@H]65)[C@@H](C(C)=C3C[C@@H]12)[C@H]4OC(C)=O (stereo not given in full)
Potency (SKOV3): inactive

C=C1C(=O)O[C@@H]2/C=C(/C)CC3C=C(C[C@H](OC(=O)/C(C)=C\C)[C@@H]12)C(=O)O3 (stereo not given in full)
Potency [2]: inactive | Potency (CAOV3): inactive | Potency (PA-1): inactive | Potency (SKOV3): inactive

COc1ccc2c(c1)CN(C(=O)CCN1CCC(Cc3ccccc3)CC1)CCS2
Potency [5]: 0.536 µM (active) | Potency (PA-1): inactive

CNc1cc(OC)c(C(=O)N[C@@H]2CCN(Cc3ccccc3)[C@@H]2C)cc1Cl
Potency [5]: 0.107 µM (active) | Potency [4]: 8.49 µM (active) | Potency [1]: inactive | Potency (CAOV3): inactive | Potency (PA-1): inactive | Potency (SKOV3): inactive

CCOC(=O)CCC(=O)O[C@H]1[C@H](O[C@@H]2[C@@H](C)[C@H](O[C@H]3C[C@@](C)(OC)[C@@H](O)[C@H](C)O3)[C@@H](C)C(=O)O[C@H](CC)[C@@](C)(O)[C@H](O)[C@@H](C)C(=O)[C@H](C)CC2(C)O)O[C@H](C)C[C@@H]1N(C)C (stereo not given in full)
Potency [2]: inactive | Potency (PA-1): inactive | Potency (SKOV3): inactive

CC(C)n1cnc2c(Nc3cccc(Cl)c3)nc(NCCO)nc21
Potency [5]: 16.9 µM (active) | Potency [4]: 9.52 µM (active) | Potency (PA-1): inactive

O=C(CC1NCCC[C@H]1O)Cn1cnc2cc(Br)c(Cl)cc2c1=O (stereo not given in full)
Potency [2]: inactive | Potency (CAOV3): inactive | Potency (SKOV3): inactive

CCN(CC)Cc1cccc(/C=C/c2nc3ccc(F)cc3c(=O)n2-c2ccccc2Cl)n1
Potency [4]: 19 µM (active) | Potency [1]: inactive | Potency (CAOV3): inactive | Potency (SKOV3): 20 µM (active)

Nc1ccc(N)c([N+](=O)[O-])c1
Potency [10]: 39.8 µM (active) | Potency (PA-1): inactive | Potency (SKOV3): inactive | activity, negative = cell killing ([3]; at 91.6 µM (top of the series), tumour line D): -23.5% (inactive) | Potency (astro): inactive

Cc1cc(CN)cc(C)c1NC(=O)c1ccc(-c2cc(Cl)ccc2Cl)o1
Potency [1]: inactive | Potency [2]: inactive | Potency (PA-1): inactive | Potency (SKOV3): inactive

COc1ccc(C2(CNC(=O)[C@](C)(Cc3c[nH]c4ccccc34)NC(=O)Nc3ccc([N+](=O)[O-])cc3)CCCCC2)nc1
Potency [5]: 3.01 µM (active) | Potency [4]: 2.68 µM (active) | Potency (CAOV3): inactive | Potency (PA-1): inactive

C[C@@H](O[C@H]1OCCN(Cc2n[nH]nc2CN(C)C)[C@H]1c1ccc(F)cc1)c1cc(C(F)(F)F)cc(C(F)(F)F)c1
Potency [5]: 15.1 µM (active) | Potency [4]: 15.1 µM (active) | Potency (PA-1): inactive | Potency (SKOV3): inactive

C=C1C(=O)O[C@@H]2[C@H]1[C@H](O)C[C@]1(C)[C@@H](O)CC=C(C)[C@@H]21
Potency [1]: inactive | Potency [2]: inactive | Potency (PA-1): inactive

C[C@H](NC(=O)C(C)(C)Oc1ccc(C(F)(F)F)cn1)[C@@H](Cc1ccc(Cl)cc1)c1cccc(C#N)c1
Potency [5]: 1.9 µM (active) | Potency [1]: inactive | Potency [2]: inactive | Potency (CAOV3): inactive | Potency (PA-1): inactive
